Our source for the Potency values is PubChem BioAssay (NCATS).

Common to all, as to test: qHTS profiling for inhibitors of Plasmodium falciparum proliferation (AID 504749); note: nearly all actives have a fitted effect of over 60% in size
Details in all cases: P. falciparum in erythrocytes, SYBR Green DNA, 72 h; series mostly up to 28.7 µM
For orientation: In qHTS, concentration-response curves come from the screen itself.

In one test the test system is AA1029. In a few lines: (§1)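 In a 72 h erythrocytic culture (37 C, humidified, 5% CO2) at 2.5% hematocrit and 0.3% starting parasitemia, compounds were tested; SYBR Green I in detergent lysis buffer stained parasite DNA overnight.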
A further test has as its system CP211. Summed up: as §1
Another test has as its system CP215. Summed up:
as §1

Another test has as its system CP260. In a few lines:
as §1

For the next test, the system named is CP297. In a few lines: as §1
A further test relates to CP315. Summed up:
as §1

The subject of a further test is CP335. In a few lines: as §1
In the next test the test system is DFO2036. In a few lines:
as §1

The next test relates to DIV30. In a few lines: as §1
Another test has as its system FAB9. Summed up:
as §1

For a further test, the system named is ICS. Summed up: as §1
The subject of the next test is JCK. Summed up: as §1
For a further test, the system named is N140. In a few lines:
as §1

Another test deals with PAD. Summed up: as §1
For the next test, the system named is PC15. In a few lines:
as §1

For a further test, the system named is PC26. Summed up:
as §1

A further test relates to TAB109. In a few lines:
as §1

A further test concerns TAB113. In a few lines:
as §1

The next test has as its system TAB165. In a few lines:
as §1

Another test relates to W2. Summed up: as §1

Results filed as inconclusive are left out. Calls of active or inactive are those of the source. Calls come from the whole dose curve; as a rule, active = well fitted inhibition curve with a large enough effect; inconclusive = small, poorly fitted or top-dose-only effect; inactive = flat fitted curve, though single readings scatter.
Potency is the fitted concentration of half-maximal effect.

In the case of `C[C@@H]1C(SC2Cn3cnc[n+]3C2)=C(C(=O)[O-])N2C(=O)[C@H]([C@@H](C)O)[C@@H]12` (stereo not given in full), the Potency result with AA1029, in the test on CP211, in the test on CP215, with CP260, with CP297 and in the test on CP315 was “inactive” in each case. Further, the Potency entry in the test on CP335, with DFO2036, with DIV30, in the test with FAB9, with ICS and with JCK was “inactive” each time. In addition, the Potency result in the test on N140, in the test on PAD, with PC15, with PC26, in the test on TAB109 and in the test with TAB113 was “inactive” throughout. Moreover, the Potency result with TAB165 and in the test on W2 was “inactive” each time.
Take `CC12C=CC(=O)C=C1[C@@H](F)CC1C2C(O)CC2(C)C1CC[C@]2(O)C(=O)CO` (stereo not given in full): the Potency entry with AA1029, in the test with CP211, in the test with CP215, in the test with CP260, with CP297 and in the test with CP315 was “inactive” throughout. The Potency entry in the test with CP335, in the test with DFO2036, in the test with DIV30, in the test on FAB9, in the test on ICS and with JCK was “inactive” each time. Also, the Potency result with N140, in the test with PAD, with PC15, in the test with PC26, with TAB109 and with TAB113 was “inactive” throughout. Also, the Potency entry in the test with TAB165 and in the test on W2 was “inactive” each time.
For `OCC1O[C@@H](O[C@@H]2C(CO)OC(O)C(O)C2O)C(O)C(O)C1O` (stereo not given in full), the Potency entry with AA1029, in the test with CP211, in the test with CP215, in the test on CP260, with CP297 and in the test with CP315 was “inactive” each time. For the same compound, the Potency result with CP335, in the test with DFO2036, with DIV30, in the test with FAB9, in the test with ICS and in the test on JCK was “inactive” each time. The Potency entry in the test with N140, in the test with PAD, in the test with PC15, in the test with PC26, in the test with TAB109 and in the test on TAB113 was “inactive” each time. Also, the Potency result in the test on TAB165 and with W2 was “inactive” in each case.
For `CO/N=C(/C(=O)N[C@@H]1C(=O)N2C(C(=O)O)=C(CSc3nc(C)c(CC(=O)O)s3)CS[C@H]12)c1csc(N)n1`, the Potency result with AA1029, in the test with CP211, in the test on CP215, in the test with CP260, in the test with CP297 and in the test on CP315 was “inactive” throughout. Also, the Potency result in the test on CP335, with DFO2036, in the test on DIV30, with FAB9, in the test with ICS and with JCK was “inactive” each time. The Potency result with N140, in the test on PAD, in the test with PC15, in the test with PC26, in the test with TAB109 and in the test with TAB113 was “inactive” throughout. Besides, the Potency result with TAB165 and in the test on W2 was “inactive” throughout.
With `CO/N=C(/C(=O)N[C@@H]1C(=O)N2C(C(=O)O)=C(C[n+]3ccc(N)n3CCO)CS[C@H]12)c1csc(N)n1`, the Potency result with AA1029, in the test on CP211, with CP215, with CP260, in the test with CP297 and in the test with CP315 was “inactive” each time. Also, the Potency result in the test on CP335, in the test on DFO2036, in the test on DIV30, in the test on FAB9, in the test on ICS and with JCK was “inactive” throughout. Moreover, the Potency result in the test with N140, with PAD, in the test on PC15, with PC26, with TAB109 and with TAB113 was “inactive” each time. The Potency result with TAB165 and in the test with W2 was “inactive” each time.
With `COc1cccc2c1C(=O)c1c(O)c3c(c(O)c1C2=O)C[C@@](O)(C(=O)CO)C[C@@H]3OC1CC(N)C(O)C(C)O1` (stereo not given in full), the Potency with AA1029 is 2240 nM (active); with CP211, 1690 nM (active); in the test on CP215, 3790 nM (active); with CP260, 708 nM (active); with CP297, 1900 nM (active); in the test on CP315, 6750 nM (active). In addition, the Potency in the test with CP335 was 1200 nM (active); with DFO2036 it was 2000 nM (active); in the test with DIV30 it was 4260 nM (active); with FAB9, 3160 nM (active); in the test with ICS it was 631 nM (active); in the test with JCK, 12600 nM (active). Also, the Potency is 2510 nM (active) in the test with N140; 2240 nM (active) with PAD; 2000 nM (active) with PC15; 4780 nM (active) in the test with PC26; 2000 nM (active) with TAB109; 2510 nM (active) with TAB113. In addition, the Potency was 2240 nM (active) with TAB165 and 675 nM (active) in the test with W2.
As to `CC1(C)C2CC[C@]1(C)[C@@H](O)C2`, the Potency result with AA1029, in the test on CP211, with CP215, with CP260, in the test with CP297 and in the test with CP315 was “inactive” in each case. Further, the Potency result in the test on CP335, in the test with DFO2036, in the test on DIV30, in the test on FAB9, in the test with ICS and with JCK was “inactive” in each case. Also, the Potency result with N140, with PAD, with PC15, with PC26, in the test on TAB109 and with TAB113 was “inactive” in each case. The Potency entry in the test with TAB165 and in the test on W2 was “inactive” throughout.
In the case of `O=C(O)CC(O)CC(O)/C=C/c1c(C2CC2)nc2ccccc2c1-c1ccc(F)cc1` (stereo not given), the Potency result in the test with AA1029, in the test on CP211, in the test on CP215, in the test on CP260, in the test on CP297 and with CP315 was “inactive” in each case. In addition, the Potency result in the test on CP335, with DFO2036, in the test with DIV30, in the test on FAB9, with ICS and with JCK was “inactive” each time. Besides, the Potency result in the test with N140, with PAD, in the test on PC15, with PC26, in the test with TAB109 and in the test with TAB113 was “inactive” throughout. Also, the Potency result in the test with TAB165 and in the test with W2 was “inactive” each time.
On to `CCCCN1CC(O)C(O)C(O)C1CO` (stereo not given), for which the Potency entry in the test on AA1029, in the test on CP211, with CP215, in the test on CP260, in the test with CP297 and in the test on CP315 was “inactive” in each case. The Potency result in the test on CP335, in the test on DFO2036, in the test on DIV30, in the test with FAB9, in the test with ICS and in the test with JCK was “inactive” each time. Moreover, the Potency entry in the test on N140, with PAD, in the test on PC15, in the test on PC26, with TAB109 and with TAB113 was “inactive” each time. The Potency result in the test with TAB165 and with W2 was “inactive” throughout.
As to `CNC1C(O)C(OC2C(N)CC(N)C(OC3OC(CN)=CCC3N)C2O)OCC1(C)O` (stereo not given), the Potency result in the test on AA1029, with CP211, in the test with CP215, in the test with CP260, in the test with CP297 and in the test on CP315 was “inactive” throughout. Besides, the Potency result in the test on CP335, in the test on DFO2036, in the test with DIV30, in the test with FAB9, in the test with ICS and with JCK was “inactive” in each case. Further, the Potency result in the test with N140, in the test with PAD, in the test with PC15, in the test on PC26, with TAB109 and in the test on TAB113 was “inactive” throughout. The Potency entry in the test with TAB165 and in the test on W2 was “inactive” in each case.
As for `CCN1CCN(C(=O)NC(C(=O)NC2C(=O)N3C(C(=O)O)=C(CSc4nnnn4C)CSC23)c2ccc(O)cc2)C(=O)C1=O` (stereo not given), the Potency entry in the test on AA1029, with CP211, in the test with CP215, in the test on CP260, in the test with CP297 and with CP315 was “inactive” throughout. Moreover, the Potency entry in the test with CP335, with DFO2036, in the test on DIV30, with FAB9, with ICS and in the test on JCK was “inactive” in each case. In addition, the Potency entry in the test on N140, in the test with PAD, in the test with PC15, in the test on PC26, in the test with TAB109 and with TAB113 was “inactive” each time. For the same compound, the Potency result in the test on TAB165 and in the test on W2 was “inactive” in each case.
Consider `CCN(CC)C(=O)Nc1ccc(OC[C@H](O)CNC(C)(C)C)c(C(C)=O)c1`, for which the Potency entry with AA1029, in the test with CP211, in the test on CP215, in the test on CP260, in the test with CP297 and in the test with CP315 was “inactive” in each case. The Potency result in the test with CP335, with DFO2036, in the test with DIV30, in the test on FAB9, in the test with ICS and with JCK was “inactive” each time. In addition, the Potency result in the test with N140, with PAD, in the test on PC15, in the test with PC26, in the test on TAB109 and with TAB113 was “inactive” throughout. Also, the Potency result in the test with TAB165 and in the test with W2 was “inactive” in each case.
